# Laboratory results reported in publication PMC7862700, “An all-to-all approach to the identification of sequence-specific readers for epigenetic DNA modifications on cytosine”.
# How the values were obtained:
# Test in all cases: DAPPL (digital affinity profiling via proximity ligation, sequencing); 10 mM Tris-HCl pH 7.5, 50 mM NaCl, 1 mM DTT, 4% glycerol, room temperature, 30 min; GST-TFs on glutathione beads, 16-mer random dsDNA library, 0.1% formaldehyde crosslink after washing; high values mean tight binding
# FLI1 = target: T1, FLI1 (Homo sapiens, UniProt Q01543 1-452); settings: protein: recombinant; tags: N-terminal GST; dsDNA, one strand shown
# T1 sequence: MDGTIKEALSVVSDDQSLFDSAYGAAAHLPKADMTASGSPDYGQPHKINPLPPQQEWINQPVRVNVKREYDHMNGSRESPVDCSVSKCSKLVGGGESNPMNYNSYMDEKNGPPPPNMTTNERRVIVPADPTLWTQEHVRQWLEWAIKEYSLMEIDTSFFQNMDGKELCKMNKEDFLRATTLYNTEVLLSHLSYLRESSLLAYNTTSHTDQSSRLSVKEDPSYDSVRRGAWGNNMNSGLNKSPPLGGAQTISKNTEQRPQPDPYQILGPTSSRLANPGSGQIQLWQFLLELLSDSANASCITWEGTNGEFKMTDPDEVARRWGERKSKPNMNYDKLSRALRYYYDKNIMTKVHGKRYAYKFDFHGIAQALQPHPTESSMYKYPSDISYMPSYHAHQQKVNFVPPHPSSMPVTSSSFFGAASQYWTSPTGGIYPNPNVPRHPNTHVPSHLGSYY
# In short: (§1)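 Human transcription factors fused to GST were expressed in yeast, captured on glutathione beads, given DNA barcodes and pooled with a GST-only negative control. Pools were incubated with 200 nmole of a 16-mer random double-stranded DNA library in Tris/NaCl/DTT/glycerol buffer at room temperature for 30 min. They were then washed, crosslinked with 0.1% formaldehyde, proximity-ligated (BsaI/T4 ligase, 1 h, 37 °C), PCR-amplified and sequenced on an Illumina NextSeq500. Binding signal is each 6-mer's read frequency for a factor divided by its frequency for the GST control.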
# ELK1 = target: T2, ELK1 (Homo sapiens, UniProt P19419 1-428); settings: protein: recombinant; tags: N-terminal GST; dsDNA, one strand shown
# T2 sequence: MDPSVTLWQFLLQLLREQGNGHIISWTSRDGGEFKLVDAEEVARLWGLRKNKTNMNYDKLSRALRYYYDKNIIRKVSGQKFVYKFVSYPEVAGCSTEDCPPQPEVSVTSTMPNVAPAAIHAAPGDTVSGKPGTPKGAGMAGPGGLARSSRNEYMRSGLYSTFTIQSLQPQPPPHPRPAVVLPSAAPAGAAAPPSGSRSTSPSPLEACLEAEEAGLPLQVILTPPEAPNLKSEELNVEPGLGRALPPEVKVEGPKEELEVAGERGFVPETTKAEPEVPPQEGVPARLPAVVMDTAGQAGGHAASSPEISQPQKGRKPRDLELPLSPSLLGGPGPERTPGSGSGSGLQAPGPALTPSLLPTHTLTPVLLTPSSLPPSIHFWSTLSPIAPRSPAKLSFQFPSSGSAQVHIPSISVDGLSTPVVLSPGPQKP
# In short: as §1
# GABPA = target: T3, GABPA (Homo sapiens, UniProt Q06546 1-454); settings: protein: recombinant; tags: N-terminal GST; dsDNA, one strand shown
# T3 sequence: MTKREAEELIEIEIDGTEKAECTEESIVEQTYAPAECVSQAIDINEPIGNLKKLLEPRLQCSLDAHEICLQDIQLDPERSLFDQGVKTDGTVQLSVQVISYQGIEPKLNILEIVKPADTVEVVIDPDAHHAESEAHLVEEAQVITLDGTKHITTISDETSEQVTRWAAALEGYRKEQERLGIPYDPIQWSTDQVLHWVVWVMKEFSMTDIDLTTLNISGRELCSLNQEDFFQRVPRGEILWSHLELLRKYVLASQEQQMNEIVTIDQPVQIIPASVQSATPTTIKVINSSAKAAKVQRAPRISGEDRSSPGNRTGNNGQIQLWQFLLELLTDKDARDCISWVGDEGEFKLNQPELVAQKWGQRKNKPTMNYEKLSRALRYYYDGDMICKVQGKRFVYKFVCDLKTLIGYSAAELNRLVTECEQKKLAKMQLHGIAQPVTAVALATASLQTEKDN
# In short: as §1
# ERG = target: T4, ERG (Homo sapiens, UniProt P11308 1-479); settings: protein: recombinant; tags: N-terminal GST; dsDNA, one strand shown
# T4 sequence: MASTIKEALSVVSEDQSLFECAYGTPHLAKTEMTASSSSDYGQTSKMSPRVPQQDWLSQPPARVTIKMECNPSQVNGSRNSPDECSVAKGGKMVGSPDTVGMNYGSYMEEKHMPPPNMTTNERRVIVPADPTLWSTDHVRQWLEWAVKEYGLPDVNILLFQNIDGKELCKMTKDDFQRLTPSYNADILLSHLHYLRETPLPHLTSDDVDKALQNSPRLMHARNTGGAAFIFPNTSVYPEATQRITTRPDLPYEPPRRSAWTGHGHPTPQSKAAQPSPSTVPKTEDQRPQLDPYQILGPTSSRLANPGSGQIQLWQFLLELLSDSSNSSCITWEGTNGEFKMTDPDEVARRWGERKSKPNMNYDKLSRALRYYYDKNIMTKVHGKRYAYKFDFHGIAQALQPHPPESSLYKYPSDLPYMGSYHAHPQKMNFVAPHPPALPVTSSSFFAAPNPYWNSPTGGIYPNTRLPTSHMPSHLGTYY
# In short: as §1
# ELF1 = ELF1 (Homo sapiens, UniProt P32519 1-619); settings: protein: recombinant; tags: N-terminal GST; dsDNA, one strand shown
# Sequence of ELF1 (P32519 whole entry): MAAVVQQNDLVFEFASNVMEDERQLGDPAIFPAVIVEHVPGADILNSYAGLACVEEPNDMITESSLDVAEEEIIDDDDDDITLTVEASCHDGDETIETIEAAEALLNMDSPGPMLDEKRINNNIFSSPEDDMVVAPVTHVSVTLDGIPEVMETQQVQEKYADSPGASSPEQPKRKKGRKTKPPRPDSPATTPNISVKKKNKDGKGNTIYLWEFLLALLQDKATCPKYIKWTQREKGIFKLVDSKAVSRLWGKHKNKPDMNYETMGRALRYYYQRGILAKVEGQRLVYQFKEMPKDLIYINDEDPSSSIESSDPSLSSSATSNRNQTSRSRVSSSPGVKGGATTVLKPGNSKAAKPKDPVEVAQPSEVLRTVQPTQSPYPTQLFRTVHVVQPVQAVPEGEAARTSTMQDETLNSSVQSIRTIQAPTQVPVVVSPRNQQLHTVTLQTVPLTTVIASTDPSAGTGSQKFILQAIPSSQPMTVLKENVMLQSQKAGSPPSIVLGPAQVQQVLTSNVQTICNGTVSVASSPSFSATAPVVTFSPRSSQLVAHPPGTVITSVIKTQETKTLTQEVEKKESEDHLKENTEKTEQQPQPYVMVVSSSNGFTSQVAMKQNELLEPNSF
# In short: as §1
# EHF = target: T5, EHF (Homo sapiens, UniProt Q9NZC4 1-300); settings: protein: recombinant; tags: N-terminal GST; dsDNA, one strand shown
# T5 sequence: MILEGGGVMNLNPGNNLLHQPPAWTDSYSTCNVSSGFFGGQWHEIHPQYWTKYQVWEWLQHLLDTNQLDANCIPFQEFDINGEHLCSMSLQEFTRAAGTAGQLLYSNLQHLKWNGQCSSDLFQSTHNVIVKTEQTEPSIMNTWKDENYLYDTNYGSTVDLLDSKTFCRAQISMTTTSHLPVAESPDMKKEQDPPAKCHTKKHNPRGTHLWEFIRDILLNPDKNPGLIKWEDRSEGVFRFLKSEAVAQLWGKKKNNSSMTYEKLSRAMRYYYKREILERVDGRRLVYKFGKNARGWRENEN
# In short: as §1
# SPI1 = SPI1 (Homo sapiens, UniProt P17947 1-270); settings: protein: recombinant; tags: N-terminal GST; dsDNA, one strand shown
# In short: as §1
# SPIB = SPIB (Homo sapiens, UniProt Q01892 1-262); settings: protein: recombinant; tags: N-terminal GST; dsDNA, one strand shown
# Sequence of SPIB (Q01892 whole entry): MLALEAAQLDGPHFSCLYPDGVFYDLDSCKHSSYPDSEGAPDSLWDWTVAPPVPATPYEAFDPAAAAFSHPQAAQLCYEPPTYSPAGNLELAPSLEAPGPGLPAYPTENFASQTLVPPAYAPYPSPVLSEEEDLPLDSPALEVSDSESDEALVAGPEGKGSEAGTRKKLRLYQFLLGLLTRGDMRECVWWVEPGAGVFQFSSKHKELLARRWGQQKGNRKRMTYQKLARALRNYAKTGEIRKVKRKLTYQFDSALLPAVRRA
# In short: as §1
# ELK3 = target: T6, ELK3 (Homo sapiens, UniProt P41970 1-407); settings: protein: recombinant; tags: N-terminal GST; dsDNA, one strand shown
# T6 sequence: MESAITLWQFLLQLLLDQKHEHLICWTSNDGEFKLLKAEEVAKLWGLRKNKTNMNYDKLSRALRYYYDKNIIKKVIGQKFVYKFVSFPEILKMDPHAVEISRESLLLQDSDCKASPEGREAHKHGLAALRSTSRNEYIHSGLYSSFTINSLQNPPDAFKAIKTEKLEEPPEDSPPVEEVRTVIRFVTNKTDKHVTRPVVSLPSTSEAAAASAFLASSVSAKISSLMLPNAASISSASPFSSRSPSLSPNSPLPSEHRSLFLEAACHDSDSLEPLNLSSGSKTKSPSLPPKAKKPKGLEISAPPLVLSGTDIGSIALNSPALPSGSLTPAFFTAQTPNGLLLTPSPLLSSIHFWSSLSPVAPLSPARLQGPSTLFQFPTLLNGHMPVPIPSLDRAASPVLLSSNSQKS
# In short: as §1
# FEV = target: T7, FEV (Homo sapiens, UniProt Q99581 1-238); settings: protein: recombinant; tags: N-terminal GST; dsDNA, one strand shown
# T7 sequence: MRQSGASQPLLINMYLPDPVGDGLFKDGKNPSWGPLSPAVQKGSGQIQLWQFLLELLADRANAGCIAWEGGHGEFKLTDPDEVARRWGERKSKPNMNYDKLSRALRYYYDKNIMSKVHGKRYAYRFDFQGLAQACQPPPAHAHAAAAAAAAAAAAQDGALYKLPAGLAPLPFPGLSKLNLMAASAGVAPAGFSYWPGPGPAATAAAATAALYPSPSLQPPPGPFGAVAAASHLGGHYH
# In short: as §1
# ETV5 = ETV5 (Homo sapiens, UniProt P41161 1-510); settings: protein: recombinant; tags: N-terminal GST; dsDNA, one strand shown
# Sequence of ETV5 (P41161 whole entry): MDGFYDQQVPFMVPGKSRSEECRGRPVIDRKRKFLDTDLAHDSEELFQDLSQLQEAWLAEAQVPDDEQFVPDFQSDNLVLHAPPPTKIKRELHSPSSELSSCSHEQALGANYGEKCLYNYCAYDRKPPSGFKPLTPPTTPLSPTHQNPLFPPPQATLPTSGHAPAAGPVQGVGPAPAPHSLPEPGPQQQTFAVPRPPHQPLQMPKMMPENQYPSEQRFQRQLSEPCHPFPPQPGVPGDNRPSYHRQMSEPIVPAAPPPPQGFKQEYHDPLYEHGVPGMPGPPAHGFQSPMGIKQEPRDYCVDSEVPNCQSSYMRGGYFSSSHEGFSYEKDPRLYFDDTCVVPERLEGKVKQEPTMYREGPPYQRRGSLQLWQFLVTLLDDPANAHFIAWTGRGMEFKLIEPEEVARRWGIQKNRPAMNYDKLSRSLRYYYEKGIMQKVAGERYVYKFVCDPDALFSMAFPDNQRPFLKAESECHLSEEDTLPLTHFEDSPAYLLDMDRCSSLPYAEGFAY
# In short: as §1
# HSF1 = HSF1 (Homo sapiens, UniProt Q00613 1-529); settings: protein: recombinant; tags: N-terminal GST; chain copies: 3; dsDNA, one strand shown
# Sequence of HSF1 (Q00613 whole entry): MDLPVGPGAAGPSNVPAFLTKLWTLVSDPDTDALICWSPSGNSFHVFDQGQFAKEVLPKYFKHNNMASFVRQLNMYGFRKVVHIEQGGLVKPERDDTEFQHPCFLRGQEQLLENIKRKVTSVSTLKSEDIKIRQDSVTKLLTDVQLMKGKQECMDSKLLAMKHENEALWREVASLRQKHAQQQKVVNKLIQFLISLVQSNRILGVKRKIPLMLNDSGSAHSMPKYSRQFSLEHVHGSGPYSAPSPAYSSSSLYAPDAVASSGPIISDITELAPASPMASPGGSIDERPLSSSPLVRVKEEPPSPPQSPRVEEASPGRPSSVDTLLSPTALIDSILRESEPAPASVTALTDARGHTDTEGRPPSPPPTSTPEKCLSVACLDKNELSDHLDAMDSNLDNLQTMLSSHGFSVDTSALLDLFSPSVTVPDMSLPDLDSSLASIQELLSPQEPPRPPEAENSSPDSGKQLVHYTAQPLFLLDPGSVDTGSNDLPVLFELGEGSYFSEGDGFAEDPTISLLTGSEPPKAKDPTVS
# In short: as §1
# SPIC = target: T8, SPIC (Homo sapiens, UniProt Q8N5J4 1-248); settings: protein: recombinant; tags: N-terminal GST; dsDNA, one strand shown
# T8 sequence: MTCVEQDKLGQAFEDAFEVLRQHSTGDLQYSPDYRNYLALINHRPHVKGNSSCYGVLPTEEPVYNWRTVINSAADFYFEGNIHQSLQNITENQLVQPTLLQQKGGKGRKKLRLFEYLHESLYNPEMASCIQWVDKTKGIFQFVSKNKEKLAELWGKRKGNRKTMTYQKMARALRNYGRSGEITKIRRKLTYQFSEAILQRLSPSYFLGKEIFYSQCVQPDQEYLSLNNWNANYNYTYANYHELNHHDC
# In short: as §1
# ELF4 = ELF4 (Homo sapiens, UniProt Q99607 1-663); settings: protein: recombinant; tags: N-terminal GST; dsDNA, one strand shown
# Sequence of ELF4 (Q99607 whole entry): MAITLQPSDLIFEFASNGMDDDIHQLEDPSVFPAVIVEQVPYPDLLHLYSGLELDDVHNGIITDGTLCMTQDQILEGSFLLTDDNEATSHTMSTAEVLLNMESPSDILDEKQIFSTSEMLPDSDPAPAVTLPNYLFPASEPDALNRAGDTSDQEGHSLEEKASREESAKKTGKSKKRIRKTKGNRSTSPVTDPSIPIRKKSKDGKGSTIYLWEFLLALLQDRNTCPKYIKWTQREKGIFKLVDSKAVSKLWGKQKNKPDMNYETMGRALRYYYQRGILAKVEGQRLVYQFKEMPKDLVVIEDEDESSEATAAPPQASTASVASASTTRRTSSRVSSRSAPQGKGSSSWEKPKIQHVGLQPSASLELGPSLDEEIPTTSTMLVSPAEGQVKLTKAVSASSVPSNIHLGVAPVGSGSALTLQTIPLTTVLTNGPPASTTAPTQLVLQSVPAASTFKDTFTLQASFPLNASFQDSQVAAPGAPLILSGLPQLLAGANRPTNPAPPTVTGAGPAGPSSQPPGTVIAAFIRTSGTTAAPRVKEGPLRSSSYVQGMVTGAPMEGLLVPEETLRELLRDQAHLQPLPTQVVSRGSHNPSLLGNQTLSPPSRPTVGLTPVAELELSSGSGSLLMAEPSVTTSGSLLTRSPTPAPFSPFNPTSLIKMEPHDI
# In short: as §1
# ELK4 = target: T9, ELK4 (Homo sapiens, UniProt P28324-2 1-405); settings: protein: recombinant; tags: N-terminal GST; dsDNA, one strand shown
# T9 sequence: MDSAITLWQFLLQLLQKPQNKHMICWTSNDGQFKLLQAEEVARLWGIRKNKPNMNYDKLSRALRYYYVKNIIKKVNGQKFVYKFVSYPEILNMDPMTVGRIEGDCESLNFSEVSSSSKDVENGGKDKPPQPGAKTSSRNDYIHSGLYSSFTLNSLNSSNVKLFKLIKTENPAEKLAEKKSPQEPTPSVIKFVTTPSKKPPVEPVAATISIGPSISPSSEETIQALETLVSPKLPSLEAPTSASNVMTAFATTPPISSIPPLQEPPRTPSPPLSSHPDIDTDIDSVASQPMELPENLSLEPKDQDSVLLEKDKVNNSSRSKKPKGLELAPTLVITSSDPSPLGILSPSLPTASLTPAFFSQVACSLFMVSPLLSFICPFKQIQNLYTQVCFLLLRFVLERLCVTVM
# In short: as §1
# ETV2 = target: T10, ETV2 (Homo sapiens, UniProt O00321 1-342); settings: protein: recombinant; tags: N-terminal GST; dsDNA, one strand shown
# T10 sequence: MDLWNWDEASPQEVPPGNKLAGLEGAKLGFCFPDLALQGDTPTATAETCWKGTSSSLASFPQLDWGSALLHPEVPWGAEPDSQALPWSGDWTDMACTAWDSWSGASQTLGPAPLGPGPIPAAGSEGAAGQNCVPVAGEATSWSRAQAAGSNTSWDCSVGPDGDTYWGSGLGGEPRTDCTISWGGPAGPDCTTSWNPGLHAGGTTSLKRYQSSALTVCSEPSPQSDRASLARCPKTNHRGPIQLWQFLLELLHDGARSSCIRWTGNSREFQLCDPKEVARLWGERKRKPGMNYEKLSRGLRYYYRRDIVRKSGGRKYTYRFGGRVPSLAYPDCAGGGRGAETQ
# In short: as §1
# ELF3 = target: T11, ELF3 (Homo sapiens, UniProt P78545 1-371); settings: protein: recombinant; tags: N-terminal GST; dsDNA, one strand shown
# T11 sequence: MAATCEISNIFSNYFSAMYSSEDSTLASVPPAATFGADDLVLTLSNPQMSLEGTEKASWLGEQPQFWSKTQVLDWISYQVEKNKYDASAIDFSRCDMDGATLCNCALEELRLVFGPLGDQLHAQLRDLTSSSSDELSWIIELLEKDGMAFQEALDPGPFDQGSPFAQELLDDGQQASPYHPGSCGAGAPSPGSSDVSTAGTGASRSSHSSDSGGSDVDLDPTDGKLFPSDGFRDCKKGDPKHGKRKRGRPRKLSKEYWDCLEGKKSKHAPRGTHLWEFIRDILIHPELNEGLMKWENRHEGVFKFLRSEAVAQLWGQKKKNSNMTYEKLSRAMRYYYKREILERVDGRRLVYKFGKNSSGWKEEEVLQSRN
# In short: as §1
# CRX = CRX (Homo sapiens, UniProt O43186 1-299); settings: protein: recombinant; tags: N-terminal GST; dsDNA, one strand shown
# Sequence of CRX (O43186 whole entry): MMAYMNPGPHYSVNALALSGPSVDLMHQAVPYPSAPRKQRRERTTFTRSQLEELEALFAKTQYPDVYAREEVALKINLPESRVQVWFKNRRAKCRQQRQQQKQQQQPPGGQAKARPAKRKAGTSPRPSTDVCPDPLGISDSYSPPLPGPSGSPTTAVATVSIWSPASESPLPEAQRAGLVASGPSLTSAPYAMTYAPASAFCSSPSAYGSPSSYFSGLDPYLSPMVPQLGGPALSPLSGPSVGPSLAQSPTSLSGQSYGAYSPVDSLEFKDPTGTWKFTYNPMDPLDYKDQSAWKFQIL
# In short: as §1
# ETV1 = ETV1 (Homo sapiens, UniProt P50549 1-477); settings: protein: recombinant; tags: N-terminal GST; dsDNA, one strand shown
# Sequence of ETV1 (P50549 whole entry): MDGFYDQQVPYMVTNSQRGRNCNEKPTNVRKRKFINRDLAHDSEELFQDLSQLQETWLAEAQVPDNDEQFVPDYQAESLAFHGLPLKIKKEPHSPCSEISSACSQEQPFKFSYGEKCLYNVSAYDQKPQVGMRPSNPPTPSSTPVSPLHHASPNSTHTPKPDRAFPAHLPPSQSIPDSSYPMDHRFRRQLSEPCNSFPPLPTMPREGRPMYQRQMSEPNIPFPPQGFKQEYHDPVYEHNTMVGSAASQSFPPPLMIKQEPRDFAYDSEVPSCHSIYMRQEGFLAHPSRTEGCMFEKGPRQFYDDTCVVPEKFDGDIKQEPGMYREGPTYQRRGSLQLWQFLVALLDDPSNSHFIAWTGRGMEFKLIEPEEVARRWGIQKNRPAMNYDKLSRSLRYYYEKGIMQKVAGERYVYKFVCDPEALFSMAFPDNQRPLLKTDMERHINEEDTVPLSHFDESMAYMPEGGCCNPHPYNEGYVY
# In short: as §1
sequence,measurement,setting,value
ACGTAT,binding signal,FLI1,"1.24 fold enrichment (6-mer frequency, TF over GST control)"
same,binding signal,ELK1,"1.29 fold enrichment (6-mer frequency, TF over GST control)"
same,binding signal,GABPA,"1.21 fold enrichment (6-mer frequency, TF over GST control)"
same,binding signal,ERG,"1.17 fold enrichment (6-mer frequency, TF over GST control)"
same,binding signal,ELF1,"1.17 fold enrichment (6-mer frequency, TF over GST control)"
same,binding signal,EHF,"1.29 fold enrichment (6-mer frequency, TF over GST control)"
same,binding signal,SPI1,"1.14 fold enrichment (6-mer frequency, TF over GST control)"
same,binding signal,SPIB,"1.19 fold enrichment (6-mer frequency, TF over GST control)"
same,binding signal,ELK3,"1.42 fold enrichment (6-mer frequency, TF over GST control)"
same,binding signal,FEV,"1.2 fold enrichment (6-mer frequency, TF over GST control)"
same,binding signal,ETV5,"1.2 fold enrichment (6-mer frequency, TF over GST control)"
same,binding signal,HSF1,"1.09 fold enrichment (6-mer frequency, TF over GST control)"
same,binding signal,SPIC,"1.14 fold enrichment (6-mer frequency, TF over GST control)"
same,binding signal,ELF4,"1.27 fold enrichment (6-mer frequency, TF over GST control)"
same,binding signal,ELK4,"1.16 fold enrichment (6-mer frequency, TF over GST control)"
same,binding signal,ETV2,"1.24 fold enrichment (6-mer frequency, TF over GST control)"
same,binding signal,ELF3,"1.25 fold enrichment (6-mer frequency, TF over GST control)"
same,binding signal,CRX,"1.15 fold enrichment (6-mer frequency, TF over GST control)"
same,binding signal,ETV1,"1.32 fold enrichment (6-mer frequency, TF over GST control)"
